What all share (assay): DAPPL (digital affinity profiling via proximity ligation, sequencing); 10 mM Tris-HCl pH 7.5, 50 mM NaCl, 1 mM DTT, 4% glycerol, room temperature, 30 min; GST-TFs on glutathione beads, 16-mer random dsDNA library, 0.1% formaldehyde crosslink after washing; high values mean tight binding
For one experiment, the target named is T1, FLI1 (Homo sapiens, UniProt Q01543 1-452).
T1 sequence: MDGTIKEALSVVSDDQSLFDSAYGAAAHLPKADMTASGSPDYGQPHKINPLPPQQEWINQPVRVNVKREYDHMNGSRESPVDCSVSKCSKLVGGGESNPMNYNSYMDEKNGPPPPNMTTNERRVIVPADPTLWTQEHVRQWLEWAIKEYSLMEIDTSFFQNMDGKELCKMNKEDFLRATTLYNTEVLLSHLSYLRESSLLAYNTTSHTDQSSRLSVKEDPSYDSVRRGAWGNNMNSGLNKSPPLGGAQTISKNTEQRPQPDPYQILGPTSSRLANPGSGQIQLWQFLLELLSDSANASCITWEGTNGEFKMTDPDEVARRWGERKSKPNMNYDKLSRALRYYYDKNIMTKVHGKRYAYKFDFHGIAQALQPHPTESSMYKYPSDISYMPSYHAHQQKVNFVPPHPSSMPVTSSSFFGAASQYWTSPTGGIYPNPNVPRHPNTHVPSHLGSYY
The following applies: protein: recombinant; tags: N-terminal GST; dsDNA, one strand shown. Put shortly: (§1)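 Binding signal is given per hexamer as its read frequency for a factor divided by its frequency in the tag-only sample. GST-fused human transcription factors were expressed in yeast, captured on glutathione beads, barcoded with DNA and pooled with that sample, then incubated with 200 nmole of a 16-mer random double-stranded DNA library in Tris/NaCl/DTT/glycerol buffer for 30 min at room temperature. The pools were then washed, crosslinked, proximity-ligated, amplified by PCR and sequenced on an Illumina NextSeq500.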

In a further experiment the target is T2, ELK1 (Homo sapiens, UniProt P19419 1-428).
T2 sequence: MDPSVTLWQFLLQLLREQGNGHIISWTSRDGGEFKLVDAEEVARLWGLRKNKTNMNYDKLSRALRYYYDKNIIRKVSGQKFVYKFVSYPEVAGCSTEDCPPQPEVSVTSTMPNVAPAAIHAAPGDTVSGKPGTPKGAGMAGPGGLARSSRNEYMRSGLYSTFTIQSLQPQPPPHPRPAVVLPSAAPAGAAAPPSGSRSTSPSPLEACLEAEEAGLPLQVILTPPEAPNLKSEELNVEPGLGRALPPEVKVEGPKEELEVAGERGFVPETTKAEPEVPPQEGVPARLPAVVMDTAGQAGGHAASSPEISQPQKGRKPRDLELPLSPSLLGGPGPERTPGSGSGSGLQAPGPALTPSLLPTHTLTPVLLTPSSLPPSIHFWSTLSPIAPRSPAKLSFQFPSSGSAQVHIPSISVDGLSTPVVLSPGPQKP
The following applies: protein: recombinant; tags: N-terminal GST; dsDNA, one strand shown. Put shortly:
as §1

A further experiment has as its target T3, GABPA (Homo sapiens, UniProt Q06546 1-454).
T3 sequence: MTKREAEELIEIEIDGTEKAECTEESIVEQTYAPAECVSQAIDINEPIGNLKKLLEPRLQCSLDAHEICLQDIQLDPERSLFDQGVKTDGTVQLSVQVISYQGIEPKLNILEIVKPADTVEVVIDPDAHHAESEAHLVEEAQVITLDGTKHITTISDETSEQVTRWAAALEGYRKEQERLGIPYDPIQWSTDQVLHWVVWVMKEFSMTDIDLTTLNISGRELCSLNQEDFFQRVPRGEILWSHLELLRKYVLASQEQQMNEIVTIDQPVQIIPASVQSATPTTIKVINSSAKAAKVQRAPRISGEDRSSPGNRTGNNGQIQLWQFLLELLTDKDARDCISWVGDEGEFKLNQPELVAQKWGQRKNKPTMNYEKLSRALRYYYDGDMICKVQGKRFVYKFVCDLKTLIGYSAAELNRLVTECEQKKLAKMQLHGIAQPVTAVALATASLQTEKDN
The settings on record: protein: recombinant; tags: N-terminal GST; dsDNA, one strand shown. Put shortly: as §1

The target in a further experiment is T4, ERG (Homo sapiens, UniProt P11308 1-479).
T4 sequence: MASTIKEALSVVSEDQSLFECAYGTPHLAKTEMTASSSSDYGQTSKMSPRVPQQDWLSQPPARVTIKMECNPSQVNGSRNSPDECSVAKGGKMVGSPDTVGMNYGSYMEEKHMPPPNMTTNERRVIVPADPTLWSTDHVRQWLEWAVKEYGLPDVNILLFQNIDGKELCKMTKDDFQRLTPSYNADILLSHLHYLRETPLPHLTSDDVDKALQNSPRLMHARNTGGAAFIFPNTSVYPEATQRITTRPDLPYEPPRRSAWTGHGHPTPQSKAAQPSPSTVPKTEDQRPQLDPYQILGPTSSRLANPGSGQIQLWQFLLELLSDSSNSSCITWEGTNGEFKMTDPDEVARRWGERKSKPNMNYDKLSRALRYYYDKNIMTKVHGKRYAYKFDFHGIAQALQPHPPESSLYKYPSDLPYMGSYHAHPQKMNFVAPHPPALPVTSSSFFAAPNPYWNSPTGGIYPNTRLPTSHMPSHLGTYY
The settings on record: protein: recombinant; tags: N-terminal GST; dsDNA, one strand shown. Put shortly: as §1

The next experiment has as its target ELF1 (Homo sapiens, UniProt P32519 1-619). The settings on record: protein: recombinant; tags: N-terminal GST; dsDNA, one strand shown. Put shortly:
as §1

For the next experiment, the target named is T5, EHF (Homo sapiens, UniProt Q9NZC4 1-300).
T5 sequence: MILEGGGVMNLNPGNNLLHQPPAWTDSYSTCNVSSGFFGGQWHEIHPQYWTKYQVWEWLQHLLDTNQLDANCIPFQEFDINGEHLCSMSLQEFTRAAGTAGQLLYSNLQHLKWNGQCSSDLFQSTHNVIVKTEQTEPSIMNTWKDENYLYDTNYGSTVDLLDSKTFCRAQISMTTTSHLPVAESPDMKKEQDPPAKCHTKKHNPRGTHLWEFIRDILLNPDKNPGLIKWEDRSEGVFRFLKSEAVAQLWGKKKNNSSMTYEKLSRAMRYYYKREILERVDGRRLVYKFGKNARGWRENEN
The following applies: protein: recombinant; tags: N-terminal GST; dsDNA, one strand shown. Put shortly:
as §1

In another experiment the target is SPI1 (Homo sapiens, UniProt P17947 1-270). The settings on record: protein: recombinant; tags: N-terminal GST; dsDNA, one strand shown. Put shortly: as §1
The target of a further experiment is SPIB (Homo sapiens, UniProt Q01892 1-262). The settings on record: protein: recombinant; tags: N-terminal GST; dsDNA, one strand shown. Put shortly:
as §1

For the next experiment, the target named is T6, ELK3 (Homo sapiens, UniProt P41970 1-407).
T6 sequence: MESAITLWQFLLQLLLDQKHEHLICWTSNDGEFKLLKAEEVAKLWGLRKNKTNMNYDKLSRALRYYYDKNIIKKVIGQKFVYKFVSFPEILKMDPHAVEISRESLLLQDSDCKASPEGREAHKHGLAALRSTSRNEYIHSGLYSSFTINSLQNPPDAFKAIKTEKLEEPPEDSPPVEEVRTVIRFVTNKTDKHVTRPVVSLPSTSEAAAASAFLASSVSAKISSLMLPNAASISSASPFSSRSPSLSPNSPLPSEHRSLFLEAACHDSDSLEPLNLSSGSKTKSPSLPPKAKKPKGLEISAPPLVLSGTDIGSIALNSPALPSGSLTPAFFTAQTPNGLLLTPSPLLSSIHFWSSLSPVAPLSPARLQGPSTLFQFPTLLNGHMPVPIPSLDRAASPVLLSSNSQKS
The settings on record: protein: recombinant; tags: N-terminal GST; dsDNA, one strand shown. Put shortly:
as §1

The next experiment addresses T7, FEV (Homo sapiens, UniProt Q99581 1-238).
T7 sequence: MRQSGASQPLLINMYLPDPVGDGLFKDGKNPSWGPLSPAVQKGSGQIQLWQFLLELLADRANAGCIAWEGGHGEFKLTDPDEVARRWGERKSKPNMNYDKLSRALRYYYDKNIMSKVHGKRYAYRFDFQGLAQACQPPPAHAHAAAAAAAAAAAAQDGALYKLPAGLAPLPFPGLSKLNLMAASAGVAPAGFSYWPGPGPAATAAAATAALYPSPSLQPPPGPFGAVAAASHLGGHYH
The settings on record: protein: recombinant; tags: N-terminal GST; dsDNA, one strand shown. Put shortly:
as §1

The target in another experiment is ETV5 (Homo sapiens, UniProt P41161 1-510). The following applies: protein: recombinant; tags: N-terminal GST; dsDNA, one strand shown. Put shortly: as §1
The target in a further experiment is HSF1 (Homo sapiens, UniProt Q00613 1-529). The following applies: protein: recombinant; tags: N-terminal GST; chain copies: 3; dsDNA, one strand shown. Put shortly:
as §1

In another experiment the target is T8, SPIC (Homo sapiens, UniProt Q8N5J4 1-248).
T8 sequence: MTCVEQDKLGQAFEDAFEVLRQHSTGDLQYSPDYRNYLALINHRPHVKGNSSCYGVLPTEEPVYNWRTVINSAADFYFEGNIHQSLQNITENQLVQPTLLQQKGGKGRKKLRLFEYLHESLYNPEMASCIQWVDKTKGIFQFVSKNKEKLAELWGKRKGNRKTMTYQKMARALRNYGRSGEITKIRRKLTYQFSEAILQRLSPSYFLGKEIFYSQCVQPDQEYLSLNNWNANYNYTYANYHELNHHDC
The settings on record: protein: recombinant; tags: N-terminal GST; dsDNA, one strand shown. Put shortly:
as §1

In another experiment the target is ELF4 (Homo sapiens, UniProt Q99607 1-663). The following applies: protein: recombinant; tags: N-terminal GST; dsDNA, one strand shown. Put shortly:
as §1

Another experiment concerns the target T9, ELK4 (Homo sapiens, UniProt P28324-2 1-405).
T9 sequence: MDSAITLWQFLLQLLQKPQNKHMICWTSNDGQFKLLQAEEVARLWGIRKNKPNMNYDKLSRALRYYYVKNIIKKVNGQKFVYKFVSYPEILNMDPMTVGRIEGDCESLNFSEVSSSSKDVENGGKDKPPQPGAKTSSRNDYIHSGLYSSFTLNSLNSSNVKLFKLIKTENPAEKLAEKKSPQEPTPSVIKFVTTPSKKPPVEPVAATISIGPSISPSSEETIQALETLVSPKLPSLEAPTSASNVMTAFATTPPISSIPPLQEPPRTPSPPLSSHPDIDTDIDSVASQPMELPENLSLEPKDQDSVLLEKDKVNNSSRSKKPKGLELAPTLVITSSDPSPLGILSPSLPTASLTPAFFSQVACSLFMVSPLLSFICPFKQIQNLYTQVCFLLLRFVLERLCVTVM
The settings on record: protein: recombinant; tags: N-terminal GST; dsDNA, one strand shown. Put shortly: as §1

The target of a further experiment is T10, ETV2 (Homo sapiens, UniProt O00321 1-342).
T10 sequence: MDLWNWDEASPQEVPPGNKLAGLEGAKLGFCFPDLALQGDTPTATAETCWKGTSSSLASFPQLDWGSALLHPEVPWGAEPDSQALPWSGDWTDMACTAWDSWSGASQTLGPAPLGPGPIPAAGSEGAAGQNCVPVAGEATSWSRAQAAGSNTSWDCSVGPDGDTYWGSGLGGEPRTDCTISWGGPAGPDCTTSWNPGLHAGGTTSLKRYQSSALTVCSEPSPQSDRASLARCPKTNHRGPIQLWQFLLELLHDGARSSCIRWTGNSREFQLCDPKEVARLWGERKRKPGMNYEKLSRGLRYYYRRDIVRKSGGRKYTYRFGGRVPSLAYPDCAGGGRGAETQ
The settings on record: protein: recombinant; tags: N-terminal GST; dsDNA, one strand shown. Put shortly:
as §1

The next experiment concerns the target T11, ELF3 (Homo sapiens, UniProt P78545 1-371).
T11 sequence: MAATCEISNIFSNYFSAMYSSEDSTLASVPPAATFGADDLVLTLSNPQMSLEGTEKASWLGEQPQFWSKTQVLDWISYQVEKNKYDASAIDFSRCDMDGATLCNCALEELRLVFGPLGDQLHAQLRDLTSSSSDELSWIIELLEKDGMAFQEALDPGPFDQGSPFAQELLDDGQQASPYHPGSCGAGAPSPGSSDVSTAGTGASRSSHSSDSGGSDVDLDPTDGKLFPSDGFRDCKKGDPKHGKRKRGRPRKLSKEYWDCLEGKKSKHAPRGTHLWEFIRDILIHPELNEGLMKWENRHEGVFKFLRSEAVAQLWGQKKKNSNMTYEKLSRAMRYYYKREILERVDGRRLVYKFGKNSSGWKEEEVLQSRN
The settings on record: protein: recombinant; tags: N-terminal GST; dsDNA, one strand shown. Put shortly:
as §1

Another experiment addresses CRX (Homo sapiens, UniProt O43186 1-299). The settings on record: protein: recombinant; tags: N-terminal GST; dsDNA, one strand shown. Put shortly:
as §1

The target in another experiment is ETV1 (Homo sapiens, UniProt P50549 1-477). The settings on record: protein: recombinant; tags: N-terminal GST; dsDNA, one strand shown. Put shortly:
as §1

Sequence of ELF4 (Q99607 whole entry): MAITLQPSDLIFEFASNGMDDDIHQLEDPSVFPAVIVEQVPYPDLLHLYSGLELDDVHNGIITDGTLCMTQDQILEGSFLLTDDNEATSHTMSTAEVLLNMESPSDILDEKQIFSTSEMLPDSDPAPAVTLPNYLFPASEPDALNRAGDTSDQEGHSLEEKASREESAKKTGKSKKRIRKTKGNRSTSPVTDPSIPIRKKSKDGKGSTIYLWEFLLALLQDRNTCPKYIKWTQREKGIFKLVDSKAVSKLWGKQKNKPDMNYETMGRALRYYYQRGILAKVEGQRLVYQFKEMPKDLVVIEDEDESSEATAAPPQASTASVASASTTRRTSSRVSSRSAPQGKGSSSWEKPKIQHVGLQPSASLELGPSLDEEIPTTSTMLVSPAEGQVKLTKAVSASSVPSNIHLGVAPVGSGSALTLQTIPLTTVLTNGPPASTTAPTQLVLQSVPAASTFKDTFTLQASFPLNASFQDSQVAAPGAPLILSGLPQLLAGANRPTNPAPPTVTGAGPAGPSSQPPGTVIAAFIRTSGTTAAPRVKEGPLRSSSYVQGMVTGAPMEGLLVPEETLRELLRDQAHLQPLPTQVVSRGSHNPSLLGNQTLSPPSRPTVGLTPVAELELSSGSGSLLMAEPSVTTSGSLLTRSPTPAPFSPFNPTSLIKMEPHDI
Sequence of HSF1 (Q00613 whole entry): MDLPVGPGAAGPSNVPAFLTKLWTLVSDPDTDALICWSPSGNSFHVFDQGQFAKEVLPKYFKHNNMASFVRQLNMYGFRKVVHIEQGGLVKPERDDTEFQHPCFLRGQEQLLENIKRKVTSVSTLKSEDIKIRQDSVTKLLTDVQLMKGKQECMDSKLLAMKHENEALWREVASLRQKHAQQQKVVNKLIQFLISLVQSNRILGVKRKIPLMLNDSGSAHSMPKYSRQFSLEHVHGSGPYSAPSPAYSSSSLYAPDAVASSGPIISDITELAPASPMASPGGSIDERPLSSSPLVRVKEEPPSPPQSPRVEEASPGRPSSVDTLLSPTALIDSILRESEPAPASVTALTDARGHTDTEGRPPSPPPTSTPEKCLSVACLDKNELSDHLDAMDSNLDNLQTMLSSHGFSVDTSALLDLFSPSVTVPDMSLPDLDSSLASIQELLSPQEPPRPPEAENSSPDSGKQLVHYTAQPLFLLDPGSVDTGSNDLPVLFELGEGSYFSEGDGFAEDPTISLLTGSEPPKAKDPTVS
Sequence of ETV5 (P41161 whole entry): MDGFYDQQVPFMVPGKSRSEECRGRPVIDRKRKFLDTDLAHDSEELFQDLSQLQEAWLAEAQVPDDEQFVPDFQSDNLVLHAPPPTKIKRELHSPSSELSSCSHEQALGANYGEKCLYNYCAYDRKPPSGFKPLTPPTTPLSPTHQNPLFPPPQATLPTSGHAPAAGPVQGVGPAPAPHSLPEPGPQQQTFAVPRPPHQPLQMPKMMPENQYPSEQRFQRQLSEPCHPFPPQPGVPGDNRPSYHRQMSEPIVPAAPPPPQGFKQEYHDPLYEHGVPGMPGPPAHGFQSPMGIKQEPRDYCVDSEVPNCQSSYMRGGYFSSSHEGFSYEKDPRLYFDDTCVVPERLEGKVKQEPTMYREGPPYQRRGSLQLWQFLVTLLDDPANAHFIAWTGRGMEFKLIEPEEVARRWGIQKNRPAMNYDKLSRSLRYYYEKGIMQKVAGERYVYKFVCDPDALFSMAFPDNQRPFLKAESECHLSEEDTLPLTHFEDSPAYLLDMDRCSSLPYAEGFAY
Sequence of CRX (O43186 whole entry): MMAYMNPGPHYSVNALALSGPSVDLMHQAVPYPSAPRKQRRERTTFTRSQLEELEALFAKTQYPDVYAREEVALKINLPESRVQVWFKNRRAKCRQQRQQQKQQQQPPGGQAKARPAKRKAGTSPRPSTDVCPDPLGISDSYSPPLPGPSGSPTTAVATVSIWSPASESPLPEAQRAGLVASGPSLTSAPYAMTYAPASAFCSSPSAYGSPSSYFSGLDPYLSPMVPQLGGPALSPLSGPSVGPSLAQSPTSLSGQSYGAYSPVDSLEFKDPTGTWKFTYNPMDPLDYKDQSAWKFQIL
Sequence of ELF1 (P32519 whole entry): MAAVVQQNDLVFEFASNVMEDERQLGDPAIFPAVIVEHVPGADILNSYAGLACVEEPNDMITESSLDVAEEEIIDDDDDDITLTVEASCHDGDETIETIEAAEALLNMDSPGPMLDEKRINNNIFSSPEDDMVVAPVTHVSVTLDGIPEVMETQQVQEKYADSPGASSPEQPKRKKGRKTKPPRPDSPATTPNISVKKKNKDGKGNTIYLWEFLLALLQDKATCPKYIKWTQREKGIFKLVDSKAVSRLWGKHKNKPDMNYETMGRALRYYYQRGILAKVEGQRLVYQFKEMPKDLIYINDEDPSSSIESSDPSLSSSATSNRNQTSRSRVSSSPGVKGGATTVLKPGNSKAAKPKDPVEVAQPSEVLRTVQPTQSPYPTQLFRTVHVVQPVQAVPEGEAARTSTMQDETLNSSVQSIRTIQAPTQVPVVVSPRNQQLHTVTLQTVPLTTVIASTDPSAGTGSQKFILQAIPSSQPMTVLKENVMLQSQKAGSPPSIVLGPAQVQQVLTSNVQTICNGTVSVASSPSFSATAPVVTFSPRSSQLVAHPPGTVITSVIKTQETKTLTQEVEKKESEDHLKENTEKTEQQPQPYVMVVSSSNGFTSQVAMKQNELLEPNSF
Sequence of SPIB (Q01892 whole entry): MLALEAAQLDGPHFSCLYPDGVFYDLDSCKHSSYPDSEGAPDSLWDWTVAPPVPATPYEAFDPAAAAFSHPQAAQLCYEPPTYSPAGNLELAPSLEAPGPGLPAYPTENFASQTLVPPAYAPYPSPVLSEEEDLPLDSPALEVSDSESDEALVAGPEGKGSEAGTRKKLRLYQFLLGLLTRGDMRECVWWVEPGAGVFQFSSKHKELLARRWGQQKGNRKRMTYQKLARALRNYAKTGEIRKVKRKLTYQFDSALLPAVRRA
Sequence of ETV1 (P50549 whole entry): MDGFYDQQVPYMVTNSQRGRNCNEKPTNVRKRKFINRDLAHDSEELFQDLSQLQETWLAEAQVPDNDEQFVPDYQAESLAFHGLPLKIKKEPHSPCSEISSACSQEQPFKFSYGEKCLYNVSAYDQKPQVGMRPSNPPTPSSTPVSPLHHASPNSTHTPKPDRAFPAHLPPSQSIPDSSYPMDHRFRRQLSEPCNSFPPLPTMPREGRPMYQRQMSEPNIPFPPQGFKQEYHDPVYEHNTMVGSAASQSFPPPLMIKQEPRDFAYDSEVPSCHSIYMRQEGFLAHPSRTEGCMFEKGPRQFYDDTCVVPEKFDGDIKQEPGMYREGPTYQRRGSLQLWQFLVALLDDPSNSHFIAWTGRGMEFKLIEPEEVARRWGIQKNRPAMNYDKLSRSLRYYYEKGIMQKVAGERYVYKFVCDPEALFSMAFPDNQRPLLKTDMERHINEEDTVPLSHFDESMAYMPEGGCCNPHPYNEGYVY

On to TATCTA, for which the binding signal with FLI1 was 1.18 fold enrichment (6-mer frequency, TF over GST control); with ELK1, 1.23 fold enrichment (6-mer frequency, TF over GST control); with GABPA, 1.35 fold enrichment (6-mer frequency, TF over GST control); in the experiment with ERG, 1.18 fold enrichment (6-mer frequency, TF over GST control); in the experiment with ELF1, 1.18 fold enrichment (6-mer frequency, TF over GST control); with EHF, 1.2 fold enrichment (6-mer frequency, TF over GST control). Further, the binding signal was 1.27 fold enrichment (6-mer frequency, TF over GST control) with SPI1; 1.28 fold enrichment (6-mer frequency, TF over GST control) with SPIB; 1.28 fold enrichment (6-mer frequency, TF over GST control) with ELK3; 1.19 fold enrichment (6-mer frequency, TF over GST control) in the experiment with FEV; 1.14 fold enrichment (6-mer frequency, TF over GST control) in the experiment with ETV5; 1.66 fold enrichment (6-mer frequency, TF over GST control) with HSF1. In addition, the binding signal with SPIC is 1.19 fold enrichment (6-mer frequency, TF over GST control); in the experiment with ELF4, 1.22 fold enrichment (6-mer frequency, TF over GST control); with ELK4, 1.2 fold enrichment (6-mer frequency, TF over GST control); with ETV2 it was 1.25 fold enrichment (6-mer frequency, TF over GST control); in the experiment with ELF3, 1.34 fold enrichment (6-mer frequency, TF over GST control); in the experiment with CRX, 1.73 fold enrichment (6-mer frequency, TF over GST control). Also, the binding signal with ETV1 was 1.14 fold enrichment (6-mer frequency, TF over GST control).

The record behind these values is article PMC7862700, “An all-to-all approach to the identification of sequence-specific readers for epigenetic DNA modifications on cytosine”.
